Measurements as given in PubChem BioAssay AID1159580 (chemical genetic matrix, 2015).
Where “and” joins values, the source holds several entries; their conditions need not be identical. Equal entries are not always repeated. Out of some 5,500 compounds screened, about 2,000 (36%) were called active. Inconclusive results (about 18%) are left out. Cut-off read from the data, not from the text of the source: active = normalized growth mostly below about 0.91 (no sharp cut-off); inconclusive = no clear call, values can overlap the other calls; inactive = mostly above about 0.92. This is one part of the list.

Test: chemical genetic growth profiling, strain panel (AID 1159580);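 note: tested at 20 µM; growth read once vehicle control cultures reached saturation at 30 °C; 1 = growth at the plate median or of vehicle wells; lower values mean less growth of the strain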
Settings: S. cerevisiae deletion strains, growth OD

Measured: normalized growth

CCOC(=O)C1C(C=C(C)C)C1(C)C (stereo unspecified)
inactive: locus YAL013W, strain DEP1, hits give low values 0.998 | locus YAL021C, strain ccr4, hits give low values 0.989 | locus YAL026C, strain drs2, hits give low values 1.01 | locus YAL030W, strain snc1, hits give low values 1 | locus YBL061C, strain skt5, hits give low values 1.01 | locus YBR009C, strain hhf1, hits give low values 0.998 | locus YBR021W, strain FUR4, hits give low values 0.979 | locus YBR023C, strain chs3, hits give low values 1 | locus YBR171W, strain sec66, hits give low values 1 | locus YBR229C, strain ROT2, hits give low values 1 | locus YBR231C, strain swc5, hits give low values 0.995 | locus YBR279W, strain paf1, hits give low values 1 | locus YCL011C, strain gbp2, hits give low values 0.992 | locus YCL016C, strain dcc1, hits give low values 1.01 | locus YCL029C, strain bik1, hits give low values 1.02 | locus YCL061C, strain MRC1, hits give low values 0.996 | locus YCL069W, strain vba3, hits give low values 1 | locus YCR088W, strain abp1, hits give low values 1 | locus YDL005C, strain med2, hits give low values 0.991 | locus YDL035C, strain GPR1, hits give low values 1.01 | locus YDL040C, strain nat1, hits give low values 1.02 | locus YDL074C, strain BRE1, hits give low values 1.03 | locus YDL101C, strain DUN1, hits give low values 1 | locus YDL185W, strain tfp1, hits give low values 1.02 | locus YDL192W, strain arf1, hits give low values 1 | locus YDR001C, strain nth1, hits give low values 1 | locus YDR069C, strain doa4, hits give low values 1 | locus YDR101C, strain arx1, hits give low values 1.01 | locus YDR137W, strain rgp1, hits give low values 1.01 | locus YDR159W, strain sac3, hits give low values 0.939 | locus YDR162C, strain NBP2, hits give low values 1.01 | locus YDR195W, strain ref2 0.99 | locus YDR297W, strain sur2, hits give low values 0.991 | locus YDR318W, strain mcm21, hits give low values 1.01 | locus YDR334W, strain swr1, hits give low values 1.01 | locus YDR335W, strain msn5, hits give low values 1 | locus YDR388W, hits give low values 1.01 | locus YDR392W, strain spt3, hits give low values 0.876 | locus YDR502C, strain sam2, hits give low values 1.01 | locus YEL003W, strain gim4, hits give low values 1.02 | locus YEL037C, strain rad23, hits give low values 1 | locus YEL061C, strain CIN8 (second series), hits give low values 1.01 | locus YEL061C, strain CIN8, hits give low values 1 | locus YER015W, strain faa2, hits give low values 1 | locus YER016W, strain bim1, hits give low values 0.978 | locus YER110C, hits give low values 1.02 | locus YER111C, strain swi4, hits give low values 0.997 | locus YER155C, strain BEM2 (second series), hits give low values 0.981 | locus YER155C, strain BEM2, hits give low values 1 | locus YER167W, strain BCK2, hits give low values 0.998 | locus YFR010W, strain ubp6, hits give low values 1 | locus YGL078C, strain dbp3, hits give low values 1 | locus YGL086W, strain mad1, hits give low values 1.01 | locus YGL167C, strain pmr1, hits give low values 1 | locus YGL173C, strain kem1, hits give low values 1 | locus YGL227W, strain vid30, hits give low values 1 | locus YGL240W, strain doc1, hits give low values 0.97 | locus YGL248W, strain PDE1, hits give low values 1.01 | locus YGL253W, strain hxk2, hits give low values 1.02 | locus YGR078C, strain PAC10, hits give low values 1.01 | locus YGR135W, strain pre9, hits give low values 0.993 | locus YGR252W, strain gcn5, hits give low values 0.982 | locus YHR013C, strain ard1, hits give low values 1 | locus YHR027C, strain rpn1, hits give low values 1 | locus YHR030C, strain SLT2, hits give low values 1 and 1.04 | locus YHR079C, strain IRE1 (second series), hits give low values 1 | locus YHR079C, strain IRE1, hits give low values 1.04 | locus YHR094C, strain hxt1, hits give low values 1.01 | locus YHR129C, strain ARP1, hits give low values 1 | locus YHR142W, strain chs7, hits give low values 1.01 | locus YHR200W, strain rpn10, hits give low values 1.02 | locus YIL066C, strain RNR3, hits give low values 0.996 | locus YIL073C, strain SPO22, hits give low values 1.06 | locus YIL125W, strain kgd1, hits give low values 1.01 | locus YIR030C, strain dcg1, hits give low values 1.01 | locus YJL092W, strain hpr5, hits give low values 1 | locus YJL095W, strain BCK1 (second series), hits give low values 1.02 | locus YJL095W, strain BCK1, hits give low values 1 and 1.02 | locus YJL115W, strain asf1, hits give low values 0.999 | locus YJL129C, strain trk1, hits give low values 0.984 | locus YJL134W, strain LCB3, hits give low values 1 | locus YJL154C, strain vps35, hits give low values 1 | locus YJL164C, strain tpk1, hits give low values 0.989 | locus YJL166W, strain qcr8, hits give low values 0.996 | locus YJL168C, strain set2, hits give low values 1.01 | locus YJL187C, strain SWE1 (second series), hits give low values 1 | locus YJR043C, strain POL32, hits give low values 0.988 | locus YJR066W, strain TOR1, hits give low values 0.991 | locus YKL009W, strain mrt4, hits give low values 1.06 | locus YKL068W, hits give low values 1.01 | locus YKL085W, strain MDH1 (second series), hits give low values 1.01 | locus YKL085W, strain MDH1, hits give low values 1.01 | locus YKL160W, strain elf1, hits give low values 1.01 | locus YKL190W, strain CNB1, hits give low values 0.983 | locus YKR001C, strain vps1, hits give low values 1.04 | locus YKR026C, strain gcn3, hits give low values 1 | locus YKR091W, strain srl3, hits give low values 0.997 | locus YLL001W, strain dnm1, hits give low values 0.978 | locus YLL026W, hits give low values 1.01 | locus YLL041C, strain sdh2, hits give low values 1.01 | locus YLR027C, strain aat2, hits give low values 0.982 | locus YLR039C, strain RIC1, hits give low values 1.01 | locus YLR058C, strain SHM2, hits give low values 1 | locus YLR102C, strain apc9, hits give low values 1.01 | locus YLR113W, strain HOG1, hits give low values 1.04 | locus YLR221C, strain rsa3, hits give low values 1.01 | locus YLR258W, strain gsy2, hits give low values 1.01 | locus YLR262C, strain YPT6 (second series), hits give low values 1.01 | locus YLR262C, strain YPT6, hits give low values 1.02 | locus YLR268W, strain sec22, hits give low values 1.03 | locus YLR320W, strain mms22, hits give low values 0.976 | locus YLR330W, strain CHS5, hits give low values 1.03 | locus YLR342W, strain FKS1 (second series), hits give low values 0.98 | locus YLR342W, strain FKS1, hits give low values 1 | locus YLR357W, strain rsc2, hits give low values 0.925 | locus YLR370C, strain arc18, hits give low values 1.02 | locus YLR371W, strain rom2, hits give low values 1.01 | locus YLR384C, strain iki3, hits give low values 0.995 | locus YLR418C, strain cdc73, hits give low values 1.02 | locus YML016C, strain PPZ1, hits give low values 1.01 | locus YML032C, strain rad52, hits give low values 1 | locus YML120C, strain ndi1, hits give low values 0.994 | locus YML124C, strain tub3, hits give low values 1 | locus YMR058W, strain fet3, hits give low values 1 | locus YMR078C, strain ctf18, hits give low values 1 | locus YMR125W, strain sto1, hits give low values 0.983 | locus YMR129W, hits give low values 1 | locus YMR205C, strain PFK2, hits give low values 0.995 | locus YMR223W, strain ubp8, hits give low values 0.992 | locus YMR231W, strain pep5, hits give low values 0.999 | locus YMR307W, strain GAS1, hits give low values 1.02 | locus YNL067W, strain RPL9B, hits give low values 1 | locus YNL071W, strain lat1, hits give low values 1.01 | locus YNL183C, strain NPR1, hits give low values 0.981 | locus YNL209W, strain ssb2, hits give low values 0.99 | locus YNL233W, strain BNI4, hits give low values 1 | locus YNL248C, strain rpa49, hits give low values 0.95 | locus YNL250W, strain rad50, hits give low values 1.02 | locus YNL271C, strain bni1, hits give low values 1.02 | locus YNL298W, strain CLA4, hits give low values 1.01 | locus YNL307C, strain MCK1, hits give low values 1.02 | locus YNL322C, strain KRE1 (second series), hits give low values 0.969 | locus YNR049C, strain mso1, hits give low values 1 | locus YNR052C, strain pop2, hits give low values 1.01 | locus YOL012C, strain htz1 0.867 | locus YOL147C, strain pex11, hits give low values 1.01 | locus YOR001W, strain rrp6, hits give low values 0.981 | locus YOR061W, strain CKA2, hits give low values 1 | locus YOR069W, strain VPS5, hits give low values 1 | locus YOR070C, strain gyp1, hits give low values 0.996 | locus YOR080W, strain dia2, hits give low values 0.991 | locus YOR083W, strain WHI5, hits give low values 0.937 | locus YOR106W, strain vam3, hits give low values 1 | locus YOR136W, strain idh2, hits give low values 1.02 | locus YOR144C, strain elg1, hits give low values 1.01 | locus YOR184W, strain ser1, hits give low values 1.01 | locus YOR231W, strain MKK1, hits give low values 1.03 | locus YOR265W, strain rbl2, hits give low values 1.01 | locus YOR270C, strain vph1, hits give low values 1.03 | locus YOR290C, strain snf2, hits give low values 1.01 | locus YOR316C, strain cot1, hits give low values 1.01 | locus YPL051W, strain arl3, hits give low values 1 | locus YPL078C, strain atp4, hits give low values 0.991 | locus YPL106C, strain sse1, hits give low values 0.963 | locus YPL240C, strain hsp82, hits give low values 0.998 | locus YPL256C, strain CLN2, hits give low values 1.02 | locus YPR119W, strain clb2, hits give low values 1.01 | locus YPR141C, strain kar3, hits give low values 1.01 | locus YPR163C, strain tif3, hits give low values 1.01 | locus YPR167C, strain met16, hits give low values 1.03 | strain wtn01, hits give low values 1.02
